# Bioassay records deposited in PubChem BioAssay by National Center for Advancing Translational Sciences (NCATS).
# An excerpt weighted towards active compounds, which were near 7.3% of everything screened.
# Luc counter – Kinase-Glo luciferase inhibition (counter-screen) | Q27757 | Kinase-Glo luciferase, ATP luminescence, 8 min | Potency, µM (doses to about 38.3 µM), for the others: top-dose activity change, negative = inhibition, hits mostly inhibitors | 200,000 compounds, 0.28% hits; note: % is set by controls: 0 for no effect and ±100 for the full control effect; nearly all actives have a fitted effect of over 60% in size
#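 Inhibition of Kinase-Glo luciferase light generation was assessed at 10 uM ATP in pH 7.2 imidazole buffer, with luminescence measured after eight minutes at ambient temperature.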
# FLuc counter – counter-screen for miR-21 project: firefly luciferase inhibitors or activators; purified FLuc, Km substrates, luminescence inhibition; Potency, µM (series often up to 57.5 µM), without a hit: at the top dose activity change, negative = inhibition, usual class: inhibitors; 360,000 compounds, 6.9% hits;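 note: plate controls were vehicle for no effect and reference inhibitor for full effect; nearly all actives have a fitted effect of over 55% in size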
# Target sequence (P08659 whole entry, looked up): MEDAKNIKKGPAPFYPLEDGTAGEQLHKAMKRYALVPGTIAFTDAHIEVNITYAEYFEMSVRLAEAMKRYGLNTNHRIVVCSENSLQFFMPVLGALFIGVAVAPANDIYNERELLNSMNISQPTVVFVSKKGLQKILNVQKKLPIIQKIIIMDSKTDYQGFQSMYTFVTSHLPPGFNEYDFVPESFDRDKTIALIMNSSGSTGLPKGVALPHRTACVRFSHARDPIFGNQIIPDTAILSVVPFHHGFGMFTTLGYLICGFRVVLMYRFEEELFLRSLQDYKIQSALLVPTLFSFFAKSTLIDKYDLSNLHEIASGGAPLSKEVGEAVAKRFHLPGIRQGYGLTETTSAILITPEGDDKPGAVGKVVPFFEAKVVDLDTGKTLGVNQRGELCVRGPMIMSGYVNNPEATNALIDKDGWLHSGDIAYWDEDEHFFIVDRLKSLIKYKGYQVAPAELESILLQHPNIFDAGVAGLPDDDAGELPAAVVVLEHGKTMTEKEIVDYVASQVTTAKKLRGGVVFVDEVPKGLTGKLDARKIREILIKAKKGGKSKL
#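 Biochemical qHTS of compounds, final roughly 60 µM downward over six points, against 10 nM purified firefly luciferase using Km concentrations of substrates (10 uM D-luciferin, 10 uM ATP) in Tris acetate pH 7.5 buffer; luminescence output.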
# NPC1 prom act – NPC1 promoter activation | Huh7 NPC1 promoter luciferase reporter, 24 h | Potency, µM (top dose mostly 9.22 µM), without a hit: top-dose activation, most hits filed as activators | 320,000 compounds, 2.4% hits; note: % of control where 0% means no effect; nearly all actives have a fitted effect of over 60% in size
#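 NPC1 promoter–luciferase Huh7 cells; 24 h compound; luminescence.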
# ELG1 genotoxic – inducers of genotoxicity in HEK293T ELG1-luciferase cells; Potency, µM (top dose mostly 46 µM), for the others: at the top dose activity change, positive = activation, actives largely listed as activators; HEK293T ELG1-luciferase reporter, luminescence, 16 h; AID 504466; 330,000 compounds, 1.3% hits; note: % of control where 0% means no effect; nearly all actives have a fitted effect of over 60% in size
#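 Luminescence read-out: rising ELG1-luciferase signal, reflecting elevated ELG1 protein under genetic stress, flags genotoxic compounds. Cells were treated for 16 hr at 37 °C before ONE-Glo detection.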
# SMN2 splice enh – SMN2 splice variant enhancement; HEK293 SMN2-luciferase splicing reporter, luminescence, 30-36 h; Potency, µM (top dose mostly 46.1 µM), for the others: top-dose activity change, positive = activation, hits mostly activators; 210,000 compounds, 2.8% hits; AID 1458; note: % of control where 0% means no effect; nearly all actives have a fitted effect of over 55% in size
#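 HEK293 cells carry an SMN2 […]–luciferase reporter in which exon 7 inclusion puts luciferase in frame. Cells were plated 10-12 h before compound addition, then incubated 30-36 h at 37C. ONE-Glo luminescence was read; sodium butyrate at 4.5 mM final served as control.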
# Rab9 prom act – Rab9 promoter activation; Potency, µM (highest dose often 9.22 µM), without a hit: at the highest dose activation, negative = inhibition, usual class: activators; 320,000 compounds, 2.8% hits; Huh7 Rab9 promoter-luciferase reporter, luminescence, 24 h; AID 485297; note: % of control where 0% means no effect; nearly all actives have a fitted effect of over 60% in size
#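 Stable Rab9-luc Huh7, 1500 cells/well, 2 h settle; cmpd in DMSO, 24 h, 37 °C/5% CO2; luciferase reagent 10 min RT; luminescence.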
# The depositor's hits bear a star; ? = inconclusive; . = no result shown; [ ] = another dose, or the depositor's remark. Calls come from the whole dose curve; as a rule, active = well fitted curve in the direction sought with a large enough effect; inconclusive = small, poorly fitted or top-dose-only effect, or another doubt; inactive = no such curve, though single readings can be large; an effect the other way counts as inactive or inconclusive. Potency is the fitted concentration of half-maximal effect.
SMILES,Luc counter,FLuc counter,NPC1 prom act,ELG1 genotoxic,SMN2 splice enh,Rab9 prom act
O=C(NCc1cccnc1)c1cc(-c2ccccc2)on1,0.8%,?,28.6%,20.6µM*,15.8µM*,?
Cc1c(C(=O)Nc2cc(F)cc(F)c2)cnn1-c1ccccc1,.,7.57µM*,1.26µM*,?,.,2.51µM*
CCC(=O)Nc1ccc(C(=O)Nc2ccc(OC)cc2[N+](=O)[O-])cc1,.,-1.7%,-0.1%,11.3%,.,-5.1%
COc1ccccc1Cc1nc(-c2ccncc2)no1,-3.9%,-11.9%,-3.1%,0.3%,.,1.4%
CCN(CC)c1ccc(/C=N/NC(=O)c2cnccn2)cc1,-4.1%,12µM*,-9.0%,11.6µM*,20µM*,?
C(=N\Nc1nc2ccccc2s1)/c1ccco1,4.0%,1.2µM*,2.24µM*,?,1.58µM*,1.26µM*
Cc1cc(NC(=O)CSc2nc3c(cc2C#N)CCC3)no1,.,?,0.501µM*,4.11µM*,.,0.501µM*
COc1ccc(-c2cc(C(=O)NCc3cccnc3)no2)cc1,-9.5%,12µM*,?,12.7%,7.3%,?
O=C(Cn1ccc2cc(S(=O)(=O)N3CCCCCC3)ccc21)NCc1cccc(Cl)c1,.,8.1%,.,.,.,.
O=C(Nc1ccc2c(c1)OCO2)Oc1ccccc1,-11.2%,10.7µM*,.,.,-6.9%,.
Cc1nc(NCc2ccccc2)c2nc(-c3ccccc3)n(CC(C)(C)CN(C)C)c2n1,-4.3%,.,.,.,-7.9%,.
CC(=O)c1ccc(NC(=O)CSc2nccn2CCc2ccccc2)cc1,-2.6%,13.5µM*,?,?,14.8%,?
COc1ccc(-c2nn(-c3ccccc3)cc2C(=O)NCC2CCCO2)cc1 (stereo unspecified),.,?,0.3%,-6.0%,.,3.3%
COc1ccc(CCNC(=O)CCCCn2c(=O)c3ccccc3n(Cc3cccc(C)c3)c2=O)cc1OC,.,-3.6%,.,.,-4.8%,.
O=C(Nc1ccccc1)c1ccc2c(c1)CCN2S(=O)(=O)c1ccccc1,.,-3.0%,10.2%,-5.8%,.,-1.6%
NC(=O)c1sc(=S)n2c1[nH]c(=O)c1sccc12,4.0%,?,0.2%,-4.5%,25.2%,2.0%
CC(C)CCN1C(=O)c2ccccc2CC1(C)C(=O)NC1CCCCC1 (stereo unspecified),.,-0.2%,.,.,14.9%,.
O=C(O)c1cccc(COc2ccc3c(c2)CCC3)c1,.,0.0675µM*,3.55µM*,?,.,3.16µM*
CCCCCOc1ccc(C(=O)N(Cc2ccccc2)C2CCS(=O)(=O)C2)cc1 (stereo unspecified),.,-0.7%,.,.,.,.
CC(=O)Nc1ccc2c(c1)nc(C)n2Cc1ccccc1,.,-1.7%,-1.2%,2.4%,.,-0.7%
CCOC(=O)c1c(SCC(=O)Nc2nc3ccc(C)cc3s2)nc(=O)[nH]c1C,.,-12.8%,.,.,.,.
CCOC(=O)c1c(C)[nH]c(C(=O)COC(=O)C2CC2)c1C,.,9.53µM*,-0.4%,?,.,-2.2%
COc1ccc(C(=O)OCc2csc(C)n2)c(O)c1,0.8%,15.1µM*,?,?,1.8%,?
COc1ccc(C2=C(C(C)=O)Sc3nnc(-c4ccc(Cl)cc4)n3N2C(C)=O)cc1OC,.,0.0%,.,.,.,.
Cn1cnc2cc(NC(=O)COc3ccccc3)ccc21,.,23.9µM*,12.1%,?,.,23.7%
SMILES,Luc counter,FLuc counter,NPC1 prom act,ELG1 genotoxic,SMN2 splice enh,Rab9 prom act
O=C(NNc1nc2ccccc2s1)Nc1ccccc1,-0.4%,?,3.16µM*,?,14.1µM*,?
CC1CCc2onc(C(=O)N3CCN(c4ccc(Cl)cc4)CC3)c2C1 (stereo unspecified),.,4.5%,.,.,.,.
COc1ccc(C(=O)NC(=S)Nc2nc(C)cc(C)n2)cc1Br,.,15.1µM*,?,-0.6%,.,?
O=c1cc(-c2ccccc2)oc2cc(O)cc(O)c12,-18.3%,.,.,.,3.98µM*,.
O=c1oc2ccccc2cc1-c1nnc(NCc2ccco2)s1,-6.6%,2.69µM*,1.12µM*,?,11.2µM*,0.708µM*
O=C(N/N=C/c1ccoc1)c1ccccc1O,.,10.7µM*,1.8%,?,.,-2.2%
Cc1ccsc1/C=N/Nc1nc2ccccc2s1,?,1.69µM*,3.55µM*,1.46µM*,1µM*,1.78µM*
COc1ccc(OC)c(Nc2ncc3c(n2)CCN(Cc2cc(OC)c(OC)c(OC)c2)C3)c1,.,-5.3%,.,.,.,.
COc1ccc2nc3oc(C(=O)N(C)c4ccc(Cl)cc4)cc3cc2c1,.,6.7%,.,.,14.3%,.
CCOC(=O)c1cn2nc(N3CCCCC3)ccc2n1,.,0.953µM*,0.316µM*,0.58µM*,.,0.126µM*
Cc1cc(C)cc(NC(=O)c2cc(S(=O)(=O)N3CCOCC3)cn2C)c1,.,-2.5%,.,.,.,.
O=c1oc2ccccc2cc1-c1ccc(O)cc1O,-2.8%,?,-1.3%,4.6%,2.1%,-2.4%
O=C(N/N=C/c1ccc2nccnc2c1)c1ccncc1,.,?,-7.6%,-0.8%,.,-0.3%
CCC(=O)N1CCc2cc(S(=O)(=O)CCC(=O)N3CCN(c4cc(C)ccc4C)CC3)ccc21,.,0.2%,.,.,-15.7%,.
Cc1[nH]n(-c2ccccc2)c(=O)c1N=Nc1ccccc1C(=O)O,.,16.9µM*,17.9%,-15.9%,.,16.6%
